Test results as given in publication PMC13541613, “GHT-SELEX demonstrates unexpectedly high intrinsic sequence specificity and complex DNA binding of many human transcription factors”.

Assays:
Assay in all cases: HT-SELEX; 20 mM HEPES pH 7, 140 mM KCl, 5 mM NaCl, 1 mM K2HPO4, 2 mM MgSO4, 100 uM EGTA, ZnSO4, 0.1% Tween20; room temperature, 1 h; high values mean tight binding
Conditions in all cases: protein: ivt; tags: eGFP (N-terminal); dsDNA, one strand shown
[1] = biological target: ZNF721 full-length (Homo sapiens, UniProt Q8TF20-2 1-923)
How it was run: (§1)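 Full-length or DNA-binding-domain forms of a tagged transcription factor were produced in HEK293 lysate or cell-free extract and immobilised on beads. Incubation with a randomized 40-base DNA library ran for 1 h at room temperature in HEPES/KCl low-stringency buffer with Tween20, after which bound DNA was washed, heat-eluted, PCR-amplified over successive cycles and Illumina-sequenced. Binding strength is given as the relative k-mer count in selected reads, higher for tighter binding.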

[2] = biological target: ZNF721 DBD1 (Homo sapiens, UniProt Q8TF20-2 29-461)
How it was run: as §1

[3] = biological target: ZNF721 DBD2 (Homo sapiens, UniProt Q8TF20-2 395-923)
How it was run: as §1

Sequence of ZNF721 DBD1 (Q8TF20 17-449): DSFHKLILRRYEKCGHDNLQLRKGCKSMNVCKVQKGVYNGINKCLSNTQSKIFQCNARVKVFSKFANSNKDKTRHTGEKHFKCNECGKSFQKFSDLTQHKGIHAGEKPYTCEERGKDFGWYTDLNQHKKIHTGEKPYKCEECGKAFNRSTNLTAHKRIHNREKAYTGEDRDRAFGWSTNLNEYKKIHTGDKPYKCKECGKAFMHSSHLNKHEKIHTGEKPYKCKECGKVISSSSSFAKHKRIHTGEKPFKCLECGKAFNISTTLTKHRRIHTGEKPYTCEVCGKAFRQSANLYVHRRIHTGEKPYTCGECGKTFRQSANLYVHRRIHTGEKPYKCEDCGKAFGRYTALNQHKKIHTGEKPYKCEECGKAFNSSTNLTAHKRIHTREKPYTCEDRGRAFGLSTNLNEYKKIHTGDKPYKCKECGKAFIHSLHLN
Sequence of ZNF721 full-length (Q8TF20 other isoform, or with tags, fused parts or gaps): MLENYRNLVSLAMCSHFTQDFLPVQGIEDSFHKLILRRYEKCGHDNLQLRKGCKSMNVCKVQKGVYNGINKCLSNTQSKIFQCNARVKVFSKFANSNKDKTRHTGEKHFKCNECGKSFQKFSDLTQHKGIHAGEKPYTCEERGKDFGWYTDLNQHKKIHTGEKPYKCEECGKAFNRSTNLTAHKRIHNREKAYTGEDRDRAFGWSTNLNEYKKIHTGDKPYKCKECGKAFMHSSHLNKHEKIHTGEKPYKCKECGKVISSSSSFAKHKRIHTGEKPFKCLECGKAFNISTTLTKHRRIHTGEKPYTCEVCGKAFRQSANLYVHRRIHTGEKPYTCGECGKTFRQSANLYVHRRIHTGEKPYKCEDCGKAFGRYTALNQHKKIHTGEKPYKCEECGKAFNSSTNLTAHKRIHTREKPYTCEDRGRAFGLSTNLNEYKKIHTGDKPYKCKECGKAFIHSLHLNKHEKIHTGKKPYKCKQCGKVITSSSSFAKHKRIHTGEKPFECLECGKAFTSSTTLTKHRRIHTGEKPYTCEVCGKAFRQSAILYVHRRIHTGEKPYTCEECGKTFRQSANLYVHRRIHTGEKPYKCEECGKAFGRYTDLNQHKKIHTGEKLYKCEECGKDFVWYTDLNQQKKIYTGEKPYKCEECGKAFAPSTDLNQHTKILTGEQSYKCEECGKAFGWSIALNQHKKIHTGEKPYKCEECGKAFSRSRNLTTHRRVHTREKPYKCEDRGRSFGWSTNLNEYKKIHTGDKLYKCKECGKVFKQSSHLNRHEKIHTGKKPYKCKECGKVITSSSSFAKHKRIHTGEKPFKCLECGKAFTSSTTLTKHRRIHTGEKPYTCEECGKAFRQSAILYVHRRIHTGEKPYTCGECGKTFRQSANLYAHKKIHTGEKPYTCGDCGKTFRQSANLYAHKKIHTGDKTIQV
Sequence of ZNF721 DBD2 (Q8TF20 383-911): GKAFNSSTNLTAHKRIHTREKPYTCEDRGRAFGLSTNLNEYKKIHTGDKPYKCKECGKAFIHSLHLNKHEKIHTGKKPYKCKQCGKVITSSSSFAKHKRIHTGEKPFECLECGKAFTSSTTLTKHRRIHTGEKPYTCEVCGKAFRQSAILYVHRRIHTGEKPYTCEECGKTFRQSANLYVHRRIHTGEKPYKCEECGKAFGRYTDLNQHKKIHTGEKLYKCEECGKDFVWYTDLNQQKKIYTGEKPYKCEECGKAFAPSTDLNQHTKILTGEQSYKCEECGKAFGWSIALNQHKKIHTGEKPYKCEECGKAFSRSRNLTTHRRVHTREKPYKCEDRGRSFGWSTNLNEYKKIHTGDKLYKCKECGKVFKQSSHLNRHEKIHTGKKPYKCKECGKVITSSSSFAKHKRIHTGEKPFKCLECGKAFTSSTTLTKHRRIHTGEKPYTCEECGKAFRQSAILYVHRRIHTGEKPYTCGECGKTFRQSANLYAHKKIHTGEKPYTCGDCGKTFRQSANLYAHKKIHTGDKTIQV

Row | Sequence | binding signal [1] [relative 10-mer count] | binding signal [2] [relative 10-mer count] | binding signal [3] [relative 10-mer count]
1 | GAAAAAAAAA | 0.142 | 0.0136 | 0.0513
2 | AAAAACAGTA | 0.176 | 0.00119 | 0.212
3 | ACACCCCACC | 0.13 | 0.00413 | 0.00204
4 | CGTCCCCCAC | 0.104 | 0.00468 | 0.00407
5 | CCTACCCCCC | 0.127 | 0.00555 | 0.00707
6 | AAAAAGCGTC | 0.108 | 0.0239 | 0.0102
7 | CCCACGACCC | 0.107 | 0.00564 | 0.0018
8 | CCACCCCACC | 0.411 | 0.0178 | 0.00731
9 | AGGGTGGTGG | 0.142 | 0.00642 | 0.00455
10 | CCCCACCCCG | 0.186 | 0.00784 | 0.00384
11 | CACCACCCGC | 0.111 | 0.00454 | 0.00527
12 | CGCCCACCCC | 0.23 | 0.00913 | 0.00252
13 | GGGGGCGGGA | 0.119 | 0.00537 | 0.00144
14 | AAAAGCGTAC | 0.118 | 0.0294 | 0.0176
15 | CCTCCCCACC | 0.255 | 0.0111 | 0.00791
16 | CAGCGTTACC | 0.138 | 0.00147 | 0.297
17 | ACCCCCACCC | 0.267 | 0.0108 | 0.0036
18 | GGGGTGGGGA | 0.194 | 0.0094 | 0.00264
19 | GGGGAGGGGA | 0.125 | 0.00674 | 0.0036
20 | ACCCGCCCAC | 0.115 | 0.00413 | 0.00288
21 | AAAAGCTGCA | 0.114 | 0.0533 | 0.00312
22 | CCCCGCCGCC | 0.175 | 0.00541 | 0.0012
23 | CCAAAAAAAG | 0.124 | 0.00812 | 0.0564
24 | AAAGCGTACC | 0.109 | 0.0281 | 0.0144

Row | Sequence | binding signal [1] [relative 10-mer count] | binding signal [2] [relative 10-mer count] | binding signal [3] [relative 10-mer count]
25 | CCTCCCCCGC | 0.131 | 0.00647 | 0.00348
26 | CCCATCCACC | 0.103 | 0.00569 | 0.00827
27 | CCCCCCCCAC | 0.257 | 0.0089 | 0.00539
28 | CCCCACCCAC | 0.337 | 0.0124 | 0.00587
29 | GCACCCCCAC | 0.107 | 0.00523 | 0.0174
30 | CAAACAAGCA | 0.102 | 0.00362 | 0.063
31 | CGTCCCACCC | 0.127 | 0.00495 | 0.00204
32 | CCGCCCCACC | 0.257 | 0.00894 | 0.00407
33 | CAGCGTCTCC | 0.299 | 0.00174 | 0.722
34 | AAAAAGCTCA | 0.112 | 0.0408 | 0.00407
35 | ACCCCCCCCA | 0.154 | 0.005 | 0.00276
36 | CCCTCCCCCC | 0.342 | 0.0158 | 0.00515
37 | GCCCCACCCC | 0.216 | 0.00775 | 0.00599
38 | ACCCCCCCCC | 0.143 | 0.00362 | 0.0018
39 | CCCGCCCCAC | 0.207 | 0.00784 | 0.00252
40 | CACCCCGCCA | 0.108 | 0.00404 | 0.00455
41 | CACCGCCACC | 0.117 | 0.00339 | 0.00384
42 | CCCCCCCCCA | 0.16 | 0.00477 | 0.00312
43 | CCCCAACCAC | 0.156 | 0.00665 | 0.00515
44 | CAACAAAACA | 0.111 | 0.00174 | 0.116
45 | GCCCCCCCCA | 0.107 | 0.00261 | 0.00348
46 | AAAAAAAAGG | 0.175 | 0.00477 | 0.12
47 | AAAAGCAGTA | 0.17 | 0.0204 | 0.117
48 | CCCACCCATC | 0.112 | 0.00514 | 0.00587

Row | Sequence | binding signal [1] [relative 10-mer count] | binding signal [2] [relative 10-mer count] | binding signal [3] [relative 10-mer count]
49 | CCACCCCACG | 0.131 | 0.00495 | 0.00491
50 | ACCACCCCAC | 0.201 | 0.0072 | 0.00479
51 | CCGCCACCAC | 0.106 | 0.00417 | 0.0036
52 | AAAAAAAGGC | 0.162 | 0.00225 | 0.117
53 | AGCATGACCA | 0.152 | 0.00431 | 0.236
54 | CACCCCAACC | 0.142 | 0.0061 | 0.00407
55 | GCCCGCCCCC | 0.106 | 0.00413 | 0.00132
56 | CATCCCACCC | 0.138 | 0.00527 | 0.00563
57 | CATACCCAAA | 0.103 | 0.00583 | 0.0665
58 | CCTCCCCCCA | 0.18 | 0.00761 | 0.0036
59 | AGGGGCGGGG | 0.125 | 0.0044 | 0.00168
60 | GCCCCCCACC | 0.171 | 0.00693 | 0.00455
61 | TAAAAAAACA | 0.162 | 0.00234 | 0.134
62 | AAAAAAAGGT | 0.117 | 0.00583 | 0.0857
63 | CCCACCCAGC | 0.106 | 0.00307 | 0.003
64 | GCCCACCCAC | 0.168 | 0.0061 | 0.00983
65 | AAAAAAAGCT | 0.472 | 0.169 | 0.00923
66 | CCGACCCCCC | 0.153 | 0.00541 | 0.00108
67 | ACCACCCACC | 0.242 | 0.00945 | 0.00875
68 | GGGTGGGGCA | 0.104 | 0.00344 | 0.00216
69 | AAAAAGCAGA | 0.107 | 0.00183 | 0.0852
70 | GCATACCCTA | 0.202 | 0.0231 | 0.217
71 | CCGAAAAAAG | 0.106 | 0.016 | 0.0415
72 | CCCACACCAC | 0.137 | 0.00541 | 0.00503

Row | Sequence | binding signal [1] [relative 10-mer count] | binding signal [2] [relative 10-mer count] | binding signal [3] [relative 10-mer count]
73 | CTTCATACTC | 0.167 | 0.271 | 0.00132
74 | GCATACCCAA | 0.217 | 0.00968 | 0.192
75 | AAGCAGTACC | 0.153 | 0.0727 | 0.0326
76 | ACAGCGTTAC | 0.102 | 0.00105 | 0.207
77 | TCCCACCCCA | 0.147 | 0.00564 | 0.00372
78 | CCCCACTCCC | 0.157 | 0.00688 | 0.00216
79 | CTCCCCCTCC | 0.14 | 0.00784 | 0.00324
80 | GCCCCCTCCC | 0.134 | 0.00633 | 0.00384
81 | CAGAGTACCC | 0.125 |  | 0.18
82 | AGAGTACCCA | 0.112 |  | 0.123
83 | AAAAAACAGC | 1 |  | 0.902
84 | CACGCCCCAC | 0.11 | 0.00326 | 0.00455
85 | ACTGTTTTTC | 0.135 |  | 0.17
86 | ACAGCGTTTC | 0.253 |  | 0.448
87 | AACACTGCTT | 0.388 |  | 0.495
88 | TAAAACAGCA | 0.152 |  | 0.177
89 | CTCCCCCACC | 0.191 | 0.0104 | 0.00348
90 | AAACAGCACA | 0.11 |  | 0.109
91 | CAGGGTATCC | 0.221 |  | 0.431
92 | AGAAAACAGC | 0.251 |  | 0.322
93 | AAAACAGCAC | 0.279 |  | 0.306
94 | AACAGCATCC | 0.117 |  | 0.1
95 | CAGCATGACC | 0.229 |  | 0.437
96 | AAACAGGGTT | 0.271 |  | 0.368

Row | Sequence | binding signal [1] [relative 10-mer count] | binding signal [2] [relative 10-mer count] | binding signal [3] [relative 10-mer count]
97 | AAAACAGCGT | 0.759 |  | 0.975
98 | AACCCTGCTT | 0.197 |  | 0.258
99 | AAACAGCAGT | 0.106 |  | 0.159
100 | AAAAGAACAG | 0.113 |  | 0.0777
101 | AAACAGTGTA | 0.179 |  | 0.225
102 | AAAAGCAGGG | 0.207 |  | 0.218
103 | CGCTGTTTTC | 0.221 |  | 0.356
104 | CAAAGCAGTG | 0.119 |  | 0.198
105 | AAACAGCATT | 0.17 |  | 0.254
106 | ACCCCCACCA | 0.145 | 0.00573 | 0.00503
107 | CCCCTTCCCC | 0.162 | 0.00702 | 0.00192
108 | AAAACAGCCC | 0.152 |  | 0.156
109 | AAAAACAGAA | 0.108 |  | 0.0718
110 | ACAAAACAGC | 0.249 |  | 0.272
111 | CCTCCCCGCC | 0.138 | 0.00697 | 0.00923
112 | AGCAGTGTTG | 0.13 |  | 0.223
113 | CAGCGTTGCC | 0.143 |  | 0.423
114 | CGCTGTTTTA | 0.126 |  | 0.174
115 | AAACAGCAGC | 0.122 |  | 0.135
116 | CCGAAAAAAA | 0.115 | 0.0118 | 0.0585
117 | AAAACAGCGC | 0.17 |  | 0.225
118 | AAAAAGCAGT | 0.497 | 0.0214 | 0.383
119 | ACAAAACAGT | 0.115 |  | 0.123
120 | AAACACTGCT | 0.109 |  | 0.18
